Consider 20 compounds from PubChem BioAssay.

Experiment [1] in a line: antimalarial activity against Dd2 strain (AID 2302;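 active = growth inhibition above 50% at the single 2 µM test dose, taken to imply half-maximal potency below 2 µM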;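 note: 0% = DMSO untreated growth and 100% = chloroquine plus artemisinin killed control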). The note with it: P. falciparum Dd2 in RBCs, LDH growth readout, 72 h; at 2 µM; active compounds read high.
Experiment [2] in a line: human hepatoma cell viability loss – ATP luminescence, cytotoxicity control for P. falciparum antimalarial project, primary screen (AID 2303;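 active = inhibition above 50%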;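 note: 0% = DMSO wells and 100% = digitonin-killed cells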). Conditions: HepG2 viability, 24-48 h, at 10 µM, active compounds read high.
The target in experiment [3] is L-lactate dehydrogenase (Plasmodium falciparum (isolate CDC / Honduras)) (UniProt Q27743). As to the kind of experiment: PfLDH activity inhibition – cell lysate, 3D7 strain, counter-screen for P. falciparum growth inhibition project (AID 2304).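 Note: 0% = vehicle and 100% = reference inhibitor.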 The note with it: P. falciparum 3D7 crude extract, LDH APAD/NBT absorbance; at 2 µM; active compounds read high. A general note: A counterscreen serves to expose hits that act by an unwanted route or on another target.

The nature of experiment [4]: inhibition of 3D7 malaria parasite growth – strain 3D7 (AID 2306).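 Note: 0% = DMSO wells and 100% = chloroquine plus artemisinin control wells.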 The note with it: P. falciparum 3D7 erythrocytic growth, LDH absorbance, 72 h; at 2 µM; active compounds read high.
For experiment [5], the target named is Calcium-dependent protein kinase 1 (Plasmodium falciparum (isolate 3D7)) (UniProt P62344). The experiment is described as follows: PfCDPK1 kinase inhibitors, biochemical, TCAMS library (AID 1159585; cut-off not given, nearly all actives have IC50 up to about 0.98 µM;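 note: inhibitors leave more ATP so luminescence rises with inhibition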). Conditions: recombinant PfCDPK1, Kinase-Glo ATP depletion luminescence.
In experiment [6] the target is Plasmodium falciparum protein kinase 6 (PK6, PF3D7_1337100) (UniProt Q8IDW1). The experiment is described as follows: PfPK6 kinase inhibitors, biochemical, TCAMS library (AID 1159586). The note with it: recombinant PfPK6, Kinase-Glo ATP depletion luminescence. (Kinase-Glo reads ATP consumption through a luciferase reaction.)
The target in experiment [7] is Protein kinase 7 (PK7), Plasmodium falciparum 3D7 (PF3D7_0213400) (UniProt Q7YTF7). The experiment is described as follows: inhibition of Plasmodium PK7 catalytic activity – biochemical, TCAMS antimalarial set, Kinase-Glo luminescence (AID 1159587). Conditions: recombinant PfPK7, Kinase-Glo ATP depletion luminescence.
The target in experiment [8] is Calcium-dependent protein kinase 4 (Plasmodium falciparum (isolate 3D7)) (UniProt Q8IBS5). As to the kind of experiment: PfCDPK4 kinase inhibitors, biochemical, TCAMS library (AID 1159588; cut-off not given, nearly all actives have IC50 up to about 0.91 µM). The note with it: recombinant PfCDPK4, Kinase-Glo ATP depletion luminescence.

Values without a mark were called inactive. For some of these results: Measured potencies and affinities stand elsewhere. Active and inactive are the calls of the source. Unless noted, the rule behind the calls is not given here.

Sequence of Protein kinase 7 (PK7), Plasmodium falciparum 3D7 (PF3D7_0213400) (Q7YTF7 1-343): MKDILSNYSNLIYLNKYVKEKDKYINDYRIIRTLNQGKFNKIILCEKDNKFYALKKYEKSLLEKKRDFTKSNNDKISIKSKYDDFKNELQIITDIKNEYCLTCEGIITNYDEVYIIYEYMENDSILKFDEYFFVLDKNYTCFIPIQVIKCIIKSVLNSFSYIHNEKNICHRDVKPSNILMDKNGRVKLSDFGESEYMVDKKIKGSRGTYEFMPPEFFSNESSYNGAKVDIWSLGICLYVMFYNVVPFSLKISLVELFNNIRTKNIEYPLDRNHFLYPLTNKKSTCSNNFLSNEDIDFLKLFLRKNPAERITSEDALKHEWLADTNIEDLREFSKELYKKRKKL
Sequence of Calcium-dependent protein kinase 4 (Plasmodium falciparum (isolate 3D7)) (Q8IBS5 whole entry, looked up): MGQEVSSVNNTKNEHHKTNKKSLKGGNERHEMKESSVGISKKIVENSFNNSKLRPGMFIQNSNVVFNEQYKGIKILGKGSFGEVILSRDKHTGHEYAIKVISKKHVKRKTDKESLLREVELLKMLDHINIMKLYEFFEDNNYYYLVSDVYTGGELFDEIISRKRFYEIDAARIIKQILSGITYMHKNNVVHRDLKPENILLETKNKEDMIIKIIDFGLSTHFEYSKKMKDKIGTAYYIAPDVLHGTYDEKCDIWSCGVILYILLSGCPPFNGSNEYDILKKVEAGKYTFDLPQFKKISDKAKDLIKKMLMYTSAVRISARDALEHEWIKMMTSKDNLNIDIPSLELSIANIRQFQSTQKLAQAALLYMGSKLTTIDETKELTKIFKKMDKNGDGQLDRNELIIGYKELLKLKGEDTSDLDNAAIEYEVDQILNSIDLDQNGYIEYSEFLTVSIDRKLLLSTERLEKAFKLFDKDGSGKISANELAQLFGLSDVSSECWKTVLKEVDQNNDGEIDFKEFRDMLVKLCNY
Sequence of Plasmodium falciparum protein kinase 6 (PK6, PF3D7_1337100) (Q8IDW1 1-305): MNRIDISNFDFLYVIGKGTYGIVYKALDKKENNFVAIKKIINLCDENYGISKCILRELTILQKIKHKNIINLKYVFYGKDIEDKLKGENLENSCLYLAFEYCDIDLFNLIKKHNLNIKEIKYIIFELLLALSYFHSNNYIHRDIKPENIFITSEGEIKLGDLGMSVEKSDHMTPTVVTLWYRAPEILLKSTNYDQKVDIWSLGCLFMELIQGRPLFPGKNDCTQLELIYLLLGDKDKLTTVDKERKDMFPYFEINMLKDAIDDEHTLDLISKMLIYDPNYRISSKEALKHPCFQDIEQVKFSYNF
Sequence of L-lactate dehydrogenase (Plasmodium falciparum (isolate CDC / Honduras)) (Q27743 whole entry, looked up): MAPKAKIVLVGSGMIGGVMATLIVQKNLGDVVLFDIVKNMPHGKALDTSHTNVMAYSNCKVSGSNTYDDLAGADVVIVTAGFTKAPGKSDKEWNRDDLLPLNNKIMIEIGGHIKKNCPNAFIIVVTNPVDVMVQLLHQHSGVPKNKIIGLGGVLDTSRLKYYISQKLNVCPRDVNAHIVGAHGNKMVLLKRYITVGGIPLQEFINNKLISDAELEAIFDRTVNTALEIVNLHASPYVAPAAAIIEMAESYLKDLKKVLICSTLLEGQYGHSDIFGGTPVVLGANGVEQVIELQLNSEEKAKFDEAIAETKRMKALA
Sequence of Calcium-dependent protein kinase 1 (Plasmodium falciparum (isolate 3D7)) (P62344 whole entry, looked up): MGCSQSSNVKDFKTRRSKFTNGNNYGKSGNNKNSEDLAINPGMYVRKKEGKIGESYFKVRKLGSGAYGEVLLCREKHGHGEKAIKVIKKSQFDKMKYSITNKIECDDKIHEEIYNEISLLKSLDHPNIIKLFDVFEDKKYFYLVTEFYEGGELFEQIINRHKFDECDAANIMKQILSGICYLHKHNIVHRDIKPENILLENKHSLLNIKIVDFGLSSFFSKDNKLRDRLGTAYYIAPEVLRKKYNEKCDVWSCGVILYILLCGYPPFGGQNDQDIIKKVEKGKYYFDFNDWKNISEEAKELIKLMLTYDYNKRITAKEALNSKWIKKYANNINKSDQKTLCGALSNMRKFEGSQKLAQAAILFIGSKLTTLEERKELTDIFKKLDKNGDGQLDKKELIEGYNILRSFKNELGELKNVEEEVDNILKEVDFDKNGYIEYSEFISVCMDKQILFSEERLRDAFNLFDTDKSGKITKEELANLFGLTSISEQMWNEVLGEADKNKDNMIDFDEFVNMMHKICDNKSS

By inhibition is commonly meant the relative decrease from the control value, in per cent. For `CCOCCCNc1ncc(-c2ccsc2)c(-c2nc(C)cs2)n1`, the growth inhibition was 83% (active) in experiment [1] and 89% (active) in experiment [4]. Further, the inhibition in experiment [2] is 0%; in experiment [3], 1%. Moreover, the outcome in experiment [5], in experiment [6], in experiment [7] and in experiment [8] was inactive.
On to `COc1ccc(C(=O)[C@H]2C[C@@H]2CN(C)CC(O)c2cc(C)c(OC)cc2C)cc1` (stereo not given in full), for which the values for the growth inhibition in experiment [1] and in experiment [4] were 77% (active) and 90% (active), respectively. Also, the inhibition in experiment [2] was 8%; in experiment [3], -3%. The result in experiment [5], in experiment [6], in experiment [7] and in experiment [8] was inactive.
Turning to `CCn1c(SCc2ccc(F)cc2)nc2sc3c(c2c1=O)CCN(C)C3`, the growth inhibition is 81% (active) in experiment [1] and 95% (active) in experiment [4]. For the same compound, the inhibition in experiment [2] was 2%; in experiment [3], 3%. The outcome in experiment [5], in experiment [6], in experiment [7] and in experiment [8] was inactive.
On to `Cc1cccc2[nH]c(-c3ccc(-c4ccc(CN5CCC(CO)CC5)cc4)s3)nc12`, for which the growth inhibition in experiment [1] is 82% (active); in experiment [4] it was 101% (active). Further, the inhibition is 15% in experiment [2] and -10% in experiment [3]. For the same compound, the outcome in experiment [5], in experiment [6], in experiment [7] and in experiment [8] was inactive.
For the compound `OCCN1CCN(Cc2cccc(-c3ccc(-c4nc5ccc(C(F)(F)F)cc5[nH]4)cc3)c2)CC1`, the growth inhibition in experiment [1] was 85% (active); in experiment [4], 102% (active). Further, the inhibition is 19% in experiment [2] and -2% in experiment [3]. Moreover, the outcome in experiment [5], in experiment [6], in experiment [7] and in experiment [8] was inactive.
For the compound `O=C(Nc1cccc(-c2ccc(CN3CCCC3)cc2)c1)c1cccc(F)c1`, the values for the growth inhibition in experiment [1] and in experiment [4] were 17% and 99% (active), respectively. Moreover, the inhibition in experiment [2] was 20%; in experiment [3], -6%. In addition, the outcome in experiment [5], in experiment [6], in experiment [7] and in experiment [8] was inactive.
For the compound `COc1ccc2ncc(F)c(CCN3C[C@H](CNCc4ccc5c(c4)OCCO5)[C@H](O)C3)c2n1`, the figures for the growth inhibition in experiment [1] and in experiment [4] were 35% and 94% (active), respectively. Further, the inhibition in experiment [2] is 18%; in experiment [3] it was 7%. The outcome in experiment [5], in experiment [6], in experiment [7] and in experiment [8] was inactive.
Take `C=CCc1cc(C)ccc1OCCCON1C(N)=NC(N)=NC1(C)C`: the growth inhibition in experiment [1] and in experiment [4] was 96% (active) in each case. The inhibition in experiment [2] was 64% (active); in experiment [3], -6%. The result in experiment [5], in experiment [6], in experiment [7] and in experiment [8] was inactive.
With `CCOC(=O)CN(c1ccc(Br)cc1OCCOc1cc(Br)ccc1N(CC(=O)OCC)C(C)C(=O)OCC)C(C)C(=O)OCC` (stereo not given), the growth inhibition in experiment [1] was 6%; in experiment [4], 94% (active). Further, the values for the inhibition in experiment [2] and in experiment [3] were -15% and 6%, respectively. The outcome in experiment [5], in experiment [6], in experiment [7] and in experiment [8] was inactive.
Consider `COc1ccc(O)c(Cc2cnc3nc(N)nc(N)c3c2C)c1`, for which the growth inhibition is 74% (active) in experiment [1] and 94% (active) in experiment [4]. For the same compound, the inhibition in experiment [2] is 56% (active); in experiment [3] it was 5%. Further, the result in experiment [5], in experiment [6], in experiment [7] and in experiment [8] was inactive.
With `CC1(C)S(=O)(=O)CC(O)CS1(=O)=O`, the growth inhibition in experiment [1] is 9%; in experiment [4] it was 98% (active). Further, the results for the inhibition in experiment [2] and in experiment [3] were 8% and 3%, respectively. Further, the result in experiment [5], in experiment [6], in experiment [7] and in experiment [8] was inactive.
On to `Cc1cc(N[C@@H](CC(C)C)C(=O)NCc2cccs2)nc(NCCc2ccc(F)cc2)n1`, for which the growth inhibition was 59% (active) in experiment [1] and 100% (active) in experiment [4]. The results for the inhibition in experiment [2] and in experiment [3] were 20% and -2%, respectively. The outcome in experiment [5], in experiment [6], in experiment [7] and in experiment [8] was inactive.
Regarding `O=C(C=Cc1ccc(Cl)c(Cl)c1)NCCCCCN1CCCC(CCCNC(=O)c2ccc3c(c2)OCO3)C1` (stereo not given), the growth inhibition is 4% in experiment [1] and 95% (active) in experiment [4]. Further, the values for the inhibition in experiment [2] and in experiment [3] were 30% and 3%, respectively. Also, the result in experiment [5], in experiment [6], in experiment [7] and in experiment [8] was inactive.
Consider `Nc1nc(Nc2ccc(Cl)cc2)nc2ccccc12`, for which the figures for the growth inhibition in experiment [1] and in experiment [4] were 21% and 101% (active), respectively. Moreover, the results for the inhibition in experiment [2] and in experiment [3] were 6% and -2%, respectively. The result in experiment [5], in experiment [6], in experiment [7] and in experiment [8] was inactive.
Regarding `CCCCc1ccc(NC(=O)Nc2cccc(CCNCc3ccccc3)c2)cc1`, the growth inhibition is 13% in experiment [1] and 94% (active) in experiment [4]. Also, the inhibition in experiment [2] was 3%; in experiment [3] it was 2%. In addition, the result in experiment [5], in experiment [6], in experiment [7] and in experiment [8] was inactive.
As to `Cc1cc(C(=O)NC2CCN(Cc3ccccc3)CC2)ccc1-c1nc2ccc(C(F)(F)F)cc2[nH]1`, the growth inhibition in experiment [1] was 2%; in experiment [4], 95% (active). The inhibition in experiment [2] is 19%; in experiment [3], -1%. In addition, the result in experiment [5], in experiment [6], in experiment [7] and in experiment [8] was inactive.
On to `CCCCN(CCCC)C(=NCCCCCCN=C(NC(N)=NCc1ccc(Cl)c(Cl)c1)N(CCCC)CCCC)NC(N)=NCc1ccc(Cl)c(Cl)c1`, for which the growth inhibition is 96% (active) in experiment [1] and 100% (active) in experiment [4]. Also, the values for the inhibition in experiment [2] and in experiment [3] were 9% and -7%, respectively. The result in experiment [5], in experiment [6], in experiment [7] and in experiment [8] was inactive.
As to `C=C(C)COc1ccc(-c2n[nH]c(C(F)(F)F)c2-c2ccccc2OC)c(O)c1`, the growth inhibition in experiment [1] was 72% (active); in experiment [4] it was 98% (active). Further, the inhibition in experiment [2] is 19%; in experiment [3] it was -5%. Further, the result in experiment [5], in experiment [6], in experiment [7] and in experiment [8] was inactive.
With `Cc1ccccc1C1CCN(C2CCC(NC(=O)/C=C/c3cccc(Cl)c3Cl)CC2)CC1` (stereo not given), the growth inhibition in experiment [1] is 23%; in experiment [4], 94% (active). Also, the inhibition in experiment [2] is 74% (active); in experiment [3], 2%. Further, the outcome in experiment [5], in experiment [6], in experiment [7] and in experiment [8] was inactive.
In the case of `CN(C)CCN(C)Cc1ccc(-c2ccc(NC(=O)c3ccc(Cl)cc3)cc2)cc1`, the growth inhibition is 19% in experiment [1] and 91% (active) in experiment [4]. In addition, the figures for the inhibition in experiment [2] and in experiment [3] were 51% (active) and -2%, respectively. The outcome in experiment [5], in experiment [6], in experiment [7] and in experiment [8] was inactive.
